Experimental data reported in PubChem BioAssay (NCATS).
Where “and” joins values, the source holds several entries; their conditions need not be identical. Equal entries are not always repeated. Results filed as inconclusive are left out. Calls of active or inactive are those of the source. Unless noted, calls come from the whole dose curve; as a rule, active = well fitted curve in the direction sought with a large enough effect; inconclusive = small, poorly fitted or top-dose-only effect, or another doubt; inactive = no such curve, though single readings can be large; an effect the other way counts as inactive or inconclusive.

Key:
[1] = Cell Viability - LYMP2-020 (AID 986);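 note: plate controls were DMSO only for no effect and tetraoctylammonium bromide at 92 µM for full effect; nearly all actives have a fitted effect of over 55% in size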
Procedure, shortened: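 Luminescent ATP signal (CellTiter-Glo, 30 min at room temperature) is the read-out after 24 h compound treatment of lymphoblastoid cells at 37 C. AC50 values come from Hill-equation fits across concentrations.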

[2] = Cell Viability - LYMP2-022 (AID 987);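 note: 0% = DMSO alone and full effect = tetraoctylammonium bromide at 92 µM; nearly all actives have a fitted effect of over 55% in size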
Procedure, shortened: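 qHTS: human lymphoblastoid cells 2500/well; 5 hr 37 C; cpd added; 24 hr 37 C; CellTiter-Glo, 30 min RT; luminescence. AC50 via Hill fit; tetraoctylammonium bromide positive ctrl.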

[3] = Cell Viability - LYMP2-024 (AID 988);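 note: plate controls were DMSO only for no effect and 92 µM tetraoctylammonium bromide for full effect; nearly all actives have a fitted effect of over 60% in size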
Procedure, shortened: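 Steps: seed 2500 cells/well, 5 hr 37 C; add compound, 24 hr 37 C; add CellTiter-Glo, 30 min room temperature; read luminescence. AC50 derived by Hill modelling of concentration-dependent ATP loss.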

[4] = Cell Viability - LYMP2-026 (AID 989); note: % is set by controls: 0 for no effect and ±100 for the full control effect; nearly all actives have a fitted effect of over 50% in size
Procedure, shortened: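 Luminescent ATP signal (CellTiter-Glo, 30 min room temperature) measures viable lymphoblastoid cells after 24 hr compound treatment at 37 C. Decreased ATP reflects acute toxicity; AC50 values come from Hill-equation modeling.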

[5] = Cell Viability - LYMP1-002 - Assay at 24 hr (AID 993); note: % is set by controls: 0 for no effect and ±100 for the full control effect
Description: NIH Chemical Genomics Center [NCGC]
NIH Molecular Libraries Screening Centers Network [MLSCN]
National Institutes of Environmental Health Sciences [NIEHS]
National Toxicology Program [NTP]
We have developed a 1536-well cell-based assay for quantitative high throughput screening (qHTS) against a number of cell lines to determine in vitro cytotoxicity of small molecules. This particular assay uses a human lymphoblastoid cell line (LYMP1-002) purchased from Coriell Institute for Medical Research.
NCGC Assay Protocol Summary:
The CellTiter-Glo luminescent cell viability assay (Promega) is a homogeneous method to measure the number of viable cells in culture. The end point readout of this assay is based on quantitation of intracellular ATP, an indicator of metabolic activity, using the luciferase reaction. Luciferase catalyzes the oxidation of beetle Luciferin to oxyluciferin and light in the presence of ATP. The luminescent signal is proportional to amount of ATP present.
Using the CellTiter-Glo luminescent cell viability assay, the amount of cellular ATP was measured in the lymphoblastoid cell line with complete culture medium following compound treatment for 24 hours. The assay was performed in opaque white Kalypsys 1536-well plates. In the screen, tetraoctylammonium bromide was used as positive control. Library compounds were measured for their ability to cause acute toxicity in the cell line, as reflected by a decrease in intracellular ATP levels, in a concentration-dependent manner. […] AC50 values were determined from concentration-response data modeled with the standard Hill equation.
qHTS protocol for CellTiter Glo lymphoblastoid cellular assay
[Step] [Parameter] [Value] [Description]
1. Reagent; 5 uL; 2500 lymphoblastoid cells/well
2. Time; 5 hr; 37 C incubation
4. Controls; 23 nL; Tetraoctylammonium bromide 6.4pM to 92 uM
5. Time; 24 hr; 37 C incubation
6. Reagent; 5 uL; CellTiter Glo reagent
7. Time; 30 min; Room Temperature
8. Detection; Luminescence; Viewlux plate reader
Keywords: cell viability, cytotoxicity, lymphoblastoid cell line, luminescence, NTPHTS, NTPHTS_NCGC, NIEHS, DSSTox, MLSMR, MLSCN, NIH Roadmap, qHTS, NCGC

[6] = Cell Viability - LYMP1-002 - Assay at 40 hr (AID 994);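 note: 0% = DMSO only and full inhibition = 92 µM tetraoctylammonium bromide; nearly all actives have a fitted effect of over 60% in size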
Procedure, shortened: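 Luminescent ATP signal served as the viability readout, with decreases taken as toxicity. Cells were treated with compounds across a concentration range for 40 hours at 37 C, and AC50 values came from standard Hill modeling.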

[7] = molecular target: Alpha-galactosidase A (Homo sapiens) (UniProt P06280); assay: Counterscreen for Glucocerebrosidase Inhibitors: qHTS Assay for Human alpha-Galactosidase at pH 4.5 (AID 992); note: 0% is about no effect
Chain of Alpha-galactosidase A (Homo sapiens) (P06280 whole entry, looked up): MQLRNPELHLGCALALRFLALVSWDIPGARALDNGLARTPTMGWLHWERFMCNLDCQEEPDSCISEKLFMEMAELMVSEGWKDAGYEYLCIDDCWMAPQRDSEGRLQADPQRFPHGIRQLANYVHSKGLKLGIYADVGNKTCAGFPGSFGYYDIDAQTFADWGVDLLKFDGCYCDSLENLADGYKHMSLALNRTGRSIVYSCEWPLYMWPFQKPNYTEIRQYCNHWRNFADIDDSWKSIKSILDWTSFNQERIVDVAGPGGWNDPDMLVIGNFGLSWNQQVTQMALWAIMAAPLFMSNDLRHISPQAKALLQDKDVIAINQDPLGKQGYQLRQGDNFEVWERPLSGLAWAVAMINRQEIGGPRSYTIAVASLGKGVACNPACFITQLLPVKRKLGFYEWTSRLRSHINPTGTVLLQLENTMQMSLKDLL
Procedure, shortened: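 Quantitative HTS: compounds tested from 0.7 nM up to 77 uM against 2 nM enzyme with 80 uM 4-MU alpha-D-galactopyranoside. The 20 min room-temperature reaction is stopped with 1M NaOH/1M glycine, pH 10.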

[8] = molecular target: alpha-glucosidase (Oryza sativa, rice) (UniProt Q653V4); assay: Counterscreen for Glucocerebrosidase Inhibitors: qHTS Assay for Rice alpha-Glucosidase at pH 5.0 (AID 997);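 note: 0% = full activity with enzyme and -100% = basal without enzyme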
Procedure, shortened: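 Rice alpha-glucosidase (4 nM final) with 400 uM 4-methylumbelliferyl-alpha-D-glucopyranoside in citrate buffer pH 5.0, 20 min at room temperature, stopped at pH 10; fluorescence 365/440 nm, compounds 0.7 nM–77 uM, AC50 from Hill fits.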

[9] = Validation of Assay for Modulators of Lamin A Splicing (AID 1459; active = well fitted curve in the direction sought with a large enough effect in the signal ratio; the % refers to the signal ratio;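 note: cells exposed to compound for two days before reading; 0% is about no effect; ratio rise marks activators and ratio drop marks inhibitors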)
Procedure, shortened: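 Dual-reporter HeLa S3 line (lamin A-EGFP minigene, DsRed2) treated with compounds 48 hrs, 0.5% DMSO final. Endpoint: EGFP/DsRed2 total intensity ratio from laser-scanning microplate cytometry.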

[10] = qHTS Assay for Lipid Storage Modulators (AID 1519; calls by dose curve; for activity change, negative = inhibition: % is set by controls: 0 for no effect and ±100 for the full control effect); conditions: Drosophila S3 cells, BODIPY lipid droplet/cell ratio, laser cytometry, cells loaded with oleic acid; for activity change, negative = inhibition: at 57.5 µM (top of the series)
Procedure, shortened: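 Cells seeded at 5,000 per well were treated with compounds over a concentration series and loaded with oleic acid (400 uM, as added). Lipid droplet fluorescence (488 nm excitation, 500-530 nm channel) was read by laser-scanning cytometry and normalized to 20 uM Triacsin C.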

[11] = measured here: cell count channel max response
[12] = measured here: lipid channel max response

## CN(C)Cc1ccccc1
[1]
  outcome: inactive
[2]
  outcome: inactive
[3]
  outcome: inactive
[4]
  outcome: inactive
[5]
  outcome: inactive
[6]
  outcome: inactive

## C=Cc1ccccc1
[3]
  outcome: inactive
[4]
  outcome: inactive
[5]
  outcome: inactive
[6]
  outcome: inactive

## NCCCC(=O)O
[7]
  outcome: inactive
[8]
  outcome: inactive
[9]
  outcome: inactive
[10]
  activity change, negative = inhibition: -0.209% (inactive) and 6.45% (inactive) and 0.252% (inactive)
[10]; [11]
  max response: -9.18% and 2.91% and -17.1%
[10]; [12]
  max response: -6.14% and 11.3% and -29.6%

## C1CNCCN1
[10]
  activity change, negative = inhibition: 8.66% (inactive)
[10]; [11]
  max response: 6.29%
[10]; [12]
  max response: 18.5%

## CCCCCCCCCCCCCCCC(=O)OC/C=C(C)/C=C/C=C(C)/C=C/C1=C(C)CCCC1(C)C
[10]
  activity change, negative = inhibition: 3.99% (inactive)
[10]; [11]
  max response: 7.5%
[10]; [12]
  max response: 14%

## COC(C)=O
[1]
  outcome: inactive
[2]
  outcome: inactive
[3]
  outcome: inactive
[4]
  outcome: inactive
[5]
  outcome: inactive
[6]
  outcome: inactive

## Cc1ccc(OC[C@H](O)[C@H](C)NC(C)C)c2c1CCC2
[7]
  outcome: inactive
[8]
  outcome: inactive
[10]
  activity change, negative = inhibition: -0.878% (inactive)
[10]; [11]
  max response: 5.72%
[10]; [12]
  max response: 7.78%

## CCCCCCCCCC(=O)O
[1]
  outcome: inactive
[2]
  outcome: inactive
[3]
  outcome: inactive
[4]
  outcome: inactive
[5]
  outcome: inactive
[6]
  outcome: inactive

## O=C(O)CC(O)(CC(=O)O)C(=O)O
[1]
  outcome: inactive
[2]
  outcome: inactive
[4]
  outcome: inactive
[5]
  outcome: inactive
[6]
  outcome: inactive
[10]
  activity change, negative = inhibition: -0.75% (inactive)
[10]; [11]
  max response: 14.5%
[10]; [12]
  max response: 16%

## CN[C@H]1CC[C@@H](c2ccc(Cl)c(Cl)c2)c2ccccc21
[7]
  outcome: inactive
[8]
  outcome: inactive
